# Experimental data from PubChem BioAssay AID372 (MTDP, 2006).
# The campaign covered roughly 100,000 compounds. About 770 (0.77%) were called active. Shown is part of a subset that was picked to be rich in actives. Values without a mark were called inactive. Cut-off read from the data, not from the text of the source: active = inhibition above about 50%; inactive = the rest.
# Target: Gag-Pol polyprotein (Human immunodeficiency virus type 1 group M subtype B (isolate HXB2)) (UniProt P04585)
# Assay: RNase H inhibition, HIV 1 Gag Pol polyprotein, FRET biochemical assay, screening (AID 372)
# Conditions: HIV-1 RT RNase H, FRET RNA/DNA substrate fluorescence; at 10 µM; hits give high values
row,SMILES,inhibition
1,Cc1ccc(-n2c(C)cc(/C=C(/C#N)C(=O)Nc3ccc(Cl)cc3)c2C)cc1C,8%
2,Clc1cccc(-c2nnc(-c3ccc4c(c3)OCO4)o2)c1,15%
3,Fc1ccc(-c2nnc(-c3ccc(Br)o3)o2)cc1,6%
4,Cc1c(Cl)cccc1-c1ccc(C(=O)Nc2ccc3oc(-c4cccnc4)nc3c2)o1,42%
5,Oc1ccc(Br)cc1/C=N/c1c(-c2ccco2)nc2ccccn12,15%
6,CCCCOC(C)n1cc(Cl)c(=O)[nH]c1=O (stereo unspecified),3%
7,COc1ccc(C(=O)Nc2ccc(NC(=O)c3cc4ccccc4o3)c(OC)c2)cc1Br,6%
8,COc1cc(C=C2C(=O)N(C)C(=O)N(C)C2=O)ccc1OCCOc1ccc(C)cc1,11%
9,O=S(=O)(c1ccc(-c2csc(Nc3ccc4c(c3)OCO4)n2)cc1)N1CCOCC1,8%
10,CCc1c(C)c(C#N)c2nc3ccccc3n2c1Nc1ccc(N(CC)CC)cc1,30%
11,O=C1NC(=S)N/C1=C/c1ccc(-c2ccc([N+](=O)[O-])cc2Cl)o1,5%
12,CC(/C=C/c1ccco1)=N/NC(=O)COc1cccc(Cl)c1,14%
13,Cc1cc(C)nc(SCC(=O)N/N=C/c2c(Cl)cccc2Cl)n1,20%
14,O=C(O)CCCCCN1C(=O)/C(=C/c2ccc(O)c(O)c2)SC1=S,53% (active)
15,Cc1ccc(N=C2NC(=O)/C(=C/c3ccc(-c4cc([N+](=O)[O-])ccc4Cl)o3)S2)cc1Cl,25%
16,CC(=O)N(C)c1ccc(NC(=O)/C=C/c2cccc3ccccc23)cc1,53% (active)
17,Cc1ccc(-c2nc3ccccc3o2)cc1NC(=O)COc1ccccc1C,50% (active)
18,COc1cc(C2C(C(=O)Nc3cccc(C)n3)=C(C)NC3=C2C(=O)CC(C)(C)C3)cc(OC)c1OC (stereo unspecified),7%
19,O=C(CCc1ccccc1)Nc1sc2c(c1C(=O)O)CCCC2,4%
20,C/C(=N/NC(=O)C1COc2cc3ccccc3cc2O1)c1ccc([N+](=O)[O-])cc1 (stereo unspecified),10%
21,CCOc1ccccc1NC(=O)CSCc1ccccc1Cl,51% (active)
22,C=C(C)C(C)(C#CCN1CCOCC1)OC(C)=O (stereo unspecified),56% (active)
23,CCN(CC)S(=O)(=O)c1ccc(Cl)c(C(=O)Nc2ccc(OC)cc2)c1,0%
24,CC(C)c1cc(C(C)C)c(S(=O)(=O)NNC(=O)c2ccncc2)c(C(C)C)c1,1%

row,SMILES,inhibition
1,O=C(NC(=S)Nc1ccc(F)c([N+](=O)[O-])c1)c1cccc(Cl)c1,22%
2,CCC(c1ccccc1)c1nnc(NC(=O)Nc2ccc(Cl)cc2Cl)s1 (stereo unspecified),12%
3,O=C(Nc1nnc(Cc2ccc(Cl)cc2Cl)s1)Nc1ccc(Cl)cc1Cl,66% (active)
4,O=C1NC(=S)N(c2ccccc2)C(=O)/C1=C/c1cccn1-c1ccccc1,10%
5,Cc1ccccc1-c1nc2ccccc2c(=O)n1/N=C/c1c[nH]c2ccccc12,10%
6,Cc1cccc(N2C(=O)NC(=O)/C(=C\C=C\c3ccccc3[N+](=O)[O-])C2=O)c1,24%
7,O=c1oc2ccc3ccccc3c2cc1-c1nnc(NCc2ccc(F)cc2)s1,60% (active)
8,Clc1ccc(OCCOCCOc2cccc3cccnc23)c2ccccc12,45%
9,Cc1ccc(-c2nc(N/N=C/c3ccccc3)c3ccccc3n2)cc1,10%
10,O=[N+]([O-])c1ccccc1S(=O)(=O)NCCSc1ccccc1,33%
11,Cc1ccc(C(=O)Nc2ccc3oc(-c4ccc(F)cc4Cl)nc3c2)cc1[N+](=O)[O-],0%
12,O=C(Nc1ccccc1)Nc1nnc(Cc2ccc(Cl)c(Cl)c2)s1,16%
13,O=S(=O)(N=Nc1c(O)[nH]c2ccc(Br)cc12)c1cccc2ccccc12,9%
14,COc1ccccc1OCCOc1ccc(C=NNC(=S)Nc2ccccc2)cc1OC,5%
15,CCN(CC)CCCCCCOc1ccccc1OC,8%
16,Cc1cc(C)c(C(N)=O)c(Nc2ccccc2)n1,5%
17,O=C(Nc1ccc(-c2nc3ccc(NC(=O)c4ccccc4[N+](=O)[O-])cc3[nH]2)cc1)c1ccccc1[N+](=O)[O-],13%
18,COc1ccc([N+](=O)[O-])cc1-c1ccc(/C=C(\C#N)c2nc3ccc(C)cc3[nH]2)o1,34%
19,S=C(NCCOc1cccc2ccccc12)Nc1cccc2ccccc12,45%
20,COc1ccc(N=C(C)c2cc(Cl)ccc2O)cc1,31%
21,CCCCCOc1ccc(/C=N\Nc2nc(-c3ccccc3)cc(-c3ccccc3)n2)cc1,8%
22,COc1ccc(C)cc1NC(=O)C(=O)NCc1cccnc1,40%
23,O=C(Cn1cc(/C=C2/C(=O)NC(=O)N(c3cccc(Cl)c3)C2=O)c2ccccc21)Nc1ccccc1,32%
24,CCc1c(C#N)c(N)nc(SCC(=O)c2ccc(C)cc2)c1C#N,13%

row,SMILES,inhibition
1,Cc1ccc(S(=O)(=O)N(CC(O)CN(CC(C)C)CC(C)C)c2cccc(C)c2)cc1 (stereo unspecified),9%
2,COc1ccc(NC(=O)/C(C#N)=C/c2cn(CC(=O)Nc3ccccc3)c3ccccc23)cc1,59% (active)
3,Cc1cc(I)ccc1NC(=O)c1ccc(-c2ccccc2[N+](=O)[O-])o1,49%
4,Cc1ccc(-c2cc(C(F)(F)F)n3nc(C(N)=O)c(Cl)c3n2)cc1,11%
5,O=C1CC(c2ccccc2)CC(O)=C1C=NCCN1CCNCC1 (stereo unspecified),0%
6,COc1ccc(C(=O)Nc2cccc(-c3nc4cc(C)ccc4o3)c2)cc1[N+](=O)[O-],1%
7,O=C(NNC(=O)c1cccc(C(=O)NNC(=O)c2ccc(Br)cc2)c1)c1ccc(Br)cc1,53% (active)
8,O=C1c2cccc3c([N+](=O)[O-])ccc(c23)N1c1ccccc1,56% (active)
9,COc1cccc(OCCCCOc2ccc(Cl)cc2C)c1,29%
10,O=C1N=c2ccc(Cl)cc2=C1c1sc(=O)n(-c2ccccc2)c1O,42%
11,Cc1cc(C)cc(NCc2ccc3c(c2)OCO3)c1,9%
12,Cc1ccc(NC(=O)c2c(NC(=O)C(F)(F)F)sc3c2CCC3)c(C)c1,13%
13,CCOc1ccc(/C=C2\C(=O)NC(=O)N(c3cc(C(F)(F)F)ccc3Cl)C2=O)cc1OC,11%
14,CC(Oc1ccc(Br)cc1)C(=O)N/N=C/c1ccc(N(C)C)cc1 (stereo unspecified),8%
15,CCOC(=O)C1=C(C)N=c2s/c(=C\c3ccc(-c4cc(Cl)ccc4Cl)o3)c(=O)n2C1c1ccc(OC)cc1 (stereo unspecified),50% (active)
16,Cc1ccc(-n2nc3cc(C)c(NC(=O)c4ccc(Cl)cc4Cl)cc3n2)cc1,1%
17,CNC(=S)N/N=C/c1cccc(OCc2ccccc2F)c1,52% (active)
18,COc1ccc(OC)c(NC(=O)c2ccc(Cl)cc2)c1,8%
19,O=C(CSc1nnc(-c2ccccc2)n1-c1ccccc1)N/N=C/C=C/c1ccccc1,15%
20,COc1ccc(C(=O)N2CCN(S(=O)(=O)c3ccccc3)CC2)cc1,21%
21,COc1ccccc1NC(=O)CN(c1ccc(Cl)cc1Cl)S(=O)(=O)c1ccccc1,13%
22,Cc1cccc(C(=O)NC(=S)Nc2ccc(-c3nc4ccccc4s3)cc2)c1,35%
23,O=C1c2cccc3ccc(Cl)c(c23)C(=O)N1O,90% (active)
24,O=C(Nc1ccc([N+](=O)[O-])cc1)c1ccc(-c2ccc(Cl)c(Cl)c2)o1,50% (active)

row,SMILES,inhibition
1,Cc1ccccc1C(=O)NNC(=S)Nc1ccccc1,7%
2,COc1cc(/C=C2\SC(=S)N(c3cccc(Cl)c3)C2=O)ccc1O,38%
3,O=C(Nc1ccc2c(c1)C(=O)c1ccccc1C2=O)c1cccc(Cl)c1,60% (active)
4,c1ccc(CNc2nc(-c3ccccc3)cc(-c3ccccc3)n2)cc1,15%
5,Cc1cc(C)nc(NS(=O)(=O)c2ccc(NS(=O)(=O)c3ccc4c(c3)C(=O)c3ccccc3-4)cc2)n1,15%
6,CCOC(=O)C1=C(c2ccccc2)S/C(=C2/C(=S)C(C)(C)Nc3ccc(C(c4ccccc4)(c4ccccc4)c4ccccc4)cc32)S1,27%
7,O=C1N=c2ccccc2=C1c1sc(=S)n(-c2ccc(F)cc2)c1O,12%
8,CCCOc1ccccc1/C=C1/SC(N2CCN(c3ccc(Cl)cc3)CC2)=NC1=O,12%
9,O=C(Nc1ccc(-c2nc3ccccc3o2)c(O)c1)c1ccc(-c2cccc(Cl)c2)o1,10%
10,C=CCOc1cccc(/C=N/NC(=O)C(=O)Nc2ccc(C)c(C)c2)c1,1%
11,COc1ccc(C(=O)/C=C/NCC(=O)c2ccccc2)cc1,19%
12,O=C(/C=C/c1ccc(-c2ccccc2[N+](=O)[O-])o1)Nc1ccc(-c2nc3ncccc3o2)cc1,16%
13,CC(C)Cc1nnc(NC(=O)c2ccccc2I)s1,0%
14,Cc1cccc(C2C(=O)c3ccccc3C2=O)c1C,13%
15,COc1ccc(N2CC(C(=O)N/N=C/c3ccc(OC)c(OC)c3)CC2=O)cc1 (stereo unspecified),3%
16,CC1CC(Nc2ccccc2)c2ccccc2N1 (stereo unspecified),0%
17,CCC(=O)Nc1sc(Cc2ccccc2)c(C)c1C(N)=O,1%
18,COc1cc(/C=C2\SC(=Nc3ccc(C)c(Cl)c3)NC2=O)ccc1O,47%
19,C=CCN(CC=C)CCCCOc1cccc(C)c1,5%
20,O=[N+]([O-])c1ccc(-c2ccc(/C=N/n3cnnc3)o2)c(Br)c1,12%
21,COc1ccc(Cl)cc1NC(=O)C(=O)NCc1ccncc1,59% (active)
22,CNC(=O)OCCc1ccc(-c2ccccc2)o1,4%
23,CC1=C(C(=O)OC(C)C)C(c2cccc(F)c2)C2=C(CCCC2=O)N1 (stereo unspecified),4%
24,CCN(CC)C(=O)c1sc(NC(=O)c2cc(Cl)ccc2OC)c(C#N)c1C,7%
